Source: PubChem
Mtb bLac sens = beta-lactam sensitization of Mtb H37Rv | M. tuberculosis H37Rv growth with meropenem, percent inhibition | inhibition, % at 25 µM | 330,000 compounds, 0.27% hits; call rule not given here;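 also: growth measured after seven days incubation then overnight dye step; 0% = bacteria only wells and 100% = bacteria with antibiotic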
CCHF vOTU inh-1 = CCHFV vOTU protease inhibition. Pep-AMC fluorescence. inhibition, % at 11.5 µM. 370,000 compounds, 0.55% hits; also: 0% = vehicle wells with enzyme and 100% = no enzyme wells
FBA Mtb inh = inhibits M. tuberculosis FBA enzyme. inhibition, % at 1 µM. P9WQA3. 360,000 compounds, 2.3% hits. purified M. tuberculosis FBA, fluorescence read-out. AID 588726; in the data active = inhibition above about 27%;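 also: 0% = vehicle and 100% = reference inhibitor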
RecA intein inh = Mtb RecA intein splicing inhibition | cell-free RecA intein splicing, fluorescence | 290,000 compounds, 0.75% hits | inhibition, % (concentration not given with the values); in the data active = inhibition above about 30%;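 also: 0% = vehicle wells and 100% = reference inhibitor control wells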
Target sequence (P9WHJ3 whole entry, looked up): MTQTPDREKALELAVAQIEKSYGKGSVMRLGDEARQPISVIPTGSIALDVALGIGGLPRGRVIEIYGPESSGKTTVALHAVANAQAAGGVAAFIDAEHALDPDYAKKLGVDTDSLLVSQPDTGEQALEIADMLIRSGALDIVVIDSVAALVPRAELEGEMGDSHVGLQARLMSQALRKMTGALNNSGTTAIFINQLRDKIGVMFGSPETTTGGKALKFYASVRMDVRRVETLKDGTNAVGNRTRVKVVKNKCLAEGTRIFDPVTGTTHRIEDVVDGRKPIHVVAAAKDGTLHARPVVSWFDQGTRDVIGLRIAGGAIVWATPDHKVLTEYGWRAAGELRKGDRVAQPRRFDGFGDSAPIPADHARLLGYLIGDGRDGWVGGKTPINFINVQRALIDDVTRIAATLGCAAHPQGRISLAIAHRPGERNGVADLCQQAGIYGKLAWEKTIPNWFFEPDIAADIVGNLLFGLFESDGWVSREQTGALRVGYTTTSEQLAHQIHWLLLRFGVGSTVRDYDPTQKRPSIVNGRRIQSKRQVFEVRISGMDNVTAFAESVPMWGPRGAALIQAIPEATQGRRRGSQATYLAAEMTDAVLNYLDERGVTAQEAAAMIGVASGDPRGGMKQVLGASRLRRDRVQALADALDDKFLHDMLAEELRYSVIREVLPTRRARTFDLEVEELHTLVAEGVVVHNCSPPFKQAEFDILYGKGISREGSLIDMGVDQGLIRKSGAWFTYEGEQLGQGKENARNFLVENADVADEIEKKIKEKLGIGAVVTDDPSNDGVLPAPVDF
GDH-TPI counter = inhibits GDH-TPI coupling enzymes, artifact for Mtb FBA screen; GDH-TPI coupled enzyme counterscreen, NADH absorbance; 360,000 compounds, 1.2% hits; inhibition, % at 4.8 µM; AID 588335;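 also: 0% = DMSO wells and 100% = wells lacking the enzyme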
CCHF vOTU inh-2 = confirmation of CCHF virus vOTU protease inhibitors; 1,900 compounds, 17% hits; shares compounds with CCHF vOTU inh-1; AID 686976; inhibition, % at 11.5 µM; Recombinant CCHFV vOTU, Pep-AMC fluorescence
The depositor's hits bear a star. The list is not random: actives were taken first. Their share in the collection is about 4.2%. Rule as the data show it, unless noted: active = inhibition above about 30%; inactive = the rest.

`CN(C)S(=O)(=O)N1CCCN(S(=O)(=O)N(C)C)CC1` gave Mtb bLac sens -10, CCHF vOTU inh-1 44*, FBA Mtb inh 2, RecA intein inh -3, GDH-TPI counter 3 and CCHF vOTU inh-2 -10.
`O=C(NC1=C(Nc2ccc(F)cc2)C(=O)c2ccccc2C1=O)c1ccc(Cl)cc1` gave Mtb bLac sens 10, CCHF vOTU inh-1 35*, FBA Mtb inh -4, RecA intein inh 59*, GDH-TPI counter 7 and CCHF vOTU inh-2 58*.
COC(=O)c1nn(-c2cccc(C)c2)c2nnc(Cc3ccccc3)c(=O)n12 was read as Mtb bLac sens -5, CCHF vOTU inh-1 -1, FBA Mtb inh 1, RecA intein inh 0 and GDH-TPI counter 0.
For CCn1c(NCc2cc(Cl)ccc2O)nc2ccccc21 the results were Mtb bLac sens -1, CCHF vOTU inh-1 17, FBA Mtb inh 2, RecA intein inh 0 and GDH-TPI counter 8.
Screening FC(F)(F)c1cccc(NC(=S)NC2CCCC2)c1 returned Mtb bLac sens 42, CCHF vOTU inh-1 18, FBA Mtb inh -1, RecA intein inh 5 and GDH-TPI counter -5.
O=C(C1CCN(c2cncnc2)CC1)N1CCOCC1 was read as CCHF vOTU inh-1 -4.
`COc1ccc(/C=N/NC(=O)c2nn(-c3ccccc3)c(=O)c3c(N)scc23)cc1` gave Mtb bLac sens -5, CCHF vOTU inh-1 50*, FBA Mtb inh -8, RecA intein inh 68*, GDH-TPI counter 7 and CCHF vOTU inh-2 91*.
Screening CCOc1ccccc1NC1=C(Cl)C(=O)N(c2ccc(OC)cc2)C1=O returned Mtb bLac sens -2, CCHF vOTU inh-1 2, FBA Mtb inh 2, RecA intein inh -2 and GDH-TPI counter 10.
`CCNC(=O)N(C)[C@H]1C[C@H]2c3[nH]c4cccc(-c5cccc(F)c5)c4c3CCN2C(=O)[C@H]1[C@H](C)O` gave CCHF vOTU inh-1 -73.
Screening CC(C)(C)C(=O)CSc1ncccn1 returned Mtb bLac sens 0, CCHF vOTU inh-1 0, FBA Mtb inh 2 and GDH-TPI counter 5.
For COC[C@@H]1CCCN1c1cccc2c1S(=O)(=O)N(C1CC1)CCCO2 the results were CCHF vOTU inh-1 -1.
For CC(C)C[C@H](NC(=O)c1nc[nH]c1C(=O)NCCCCCNC(=O)OC(C)(C)C)C(=O)OCc1ccccc1 the results were Mtb bLac sens -11, CCHF vOTU inh-1 30*, FBA Mtb inh 0, RecA intein inh 1, GDH-TPI counter 12 and CCHF vOTU inh-2 16.
For Nc1ccc2nc(-c3ccccn3)[nH]c2c1 the results were Mtb bLac sens -2, CCHF vOTU inh-1 5, FBA Mtb inh -1, RecA intein inh 1 and GDH-TPI counter 29.
COc1ccc(CC(=O)N2CCN(C(=O)Cc3ccc(OC)cc3)CC2)cc1 was read as Mtb bLac sens -4, CCHF vOTU inh-1 8, FBA Mtb inh 4, RecA intein inh 0 and GDH-TPI counter 1.
For Cn1ccc2c(N3CCCC3)cc3c(c21)C1CCC3O1 (stereo unspecified) the results were CCHF vOTU inh-1 38*, FBA Mtb inh 1 and CCHF vOTU inh-2 -14.
`CC(=O)Nc1ccc(S(=O)(=O)NCC(=O)OCC(=O)N2CCc3ccccc32)cc1` gave Mtb bLac sens -2, CCHF vOTU inh-1 30*, FBA Mtb inh 0, RecA intein inh -1, GDH-TPI counter 10 and CCHF vOTU inh-2 -15.
O=C(COC(=O)Cc1ccc(Cl)cc1Cl)NC1CC1 was read as Mtb bLac sens 6, CCHF vOTU inh-1 32*, FBA Mtb inh -1, GDH-TPI counter 10 and CCHF vOTU inh-2 -11.
Screening COc1ccc(/C=C2\C(=O)NC(=O)c3ccccc32)cc1OC returned CCHF vOTU inh-1 108*, FBA Mtb inh 1, GDH-TPI counter 2 and CCHF vOTU inh-2 103*.
For CC(C)(C)c1ccc(C(=O)Nc2cccc(S(=O)(=O)NC3=NCCC3)c2)cc1 the results were Mtb bLac sens 5, CCHF vOTU inh-1 13, FBA Mtb inh -2 and GDH-TPI counter 0.
Screening CC/C(=N\NC(=O)c1ccccc1)c1c(O)n(C2CCCCC2)c(=O)[nH]c1=O returned Mtb bLac sens 1, CCHF vOTU inh-1 9, FBA Mtb inh 1, RecA intein inh 0 and GDH-TPI counter 25.
For O=c1oc2ccccc2cc1-c1ccc(O)cc1O the results were Mtb bLac sens -5, CCHF vOTU inh-1 4, FBA Mtb inh 3, RecA intein inh -6 and GDH-TPI counter 23.
`O=S(=O)(Nc1cc(Sc2cccc3cccnc23)c(O)c2ccccc12)c1ccc(F)cc1` gave Mtb bLac sens 100, CCHF vOTU inh-1 83*, RecA intein inh 12 and CCHF vOTU inh-2 -5.
`CCCC(=O)NC1=C(Cl)C(=O)c2ccccc2C1=O` gave CCHF vOTU inh-1 93*, FBA Mtb inh -3, GDH-TPI counter -4 and CCHF vOTU inh-2 83*.
`COc1ccc(NS(=O)(=O)c2cccc(C(=O)N3CCN(C/C=C/c4ccccc4)CC3)c2)cc1` gave CCHF vOTU inh-1 30*, FBA Mtb inh -1, GDH-TPI counter -1 and CCHF vOTU inh-2 -11.
`CCOC(=O)C1=C(CNC(C)(C)CC(C)(C)C)NC(=O)NC1c1cccc([N+](=O)[O-])c1` (stereo unspecified) gave Mtb bLac sens -4, CCHF vOTU inh-1 31*, FBA Mtb inh -3, RecA intein inh 3, GDH-TPI counter 10 and CCHF vOTU inh-2 13.
COc1ccc2oc(C(=O)OCC(=O)N3CCN(c4ccccc4)CC3)c(C)c2c1 was read as Mtb bLac sens -4, CCHF vOTU inh-1 3, FBA Mtb inh 5, RecA intein inh 2 and GDH-TPI counter -10.
CC(C)[C@@H](CO)N(Cc1cn(Cc2ccccc2)nn1)S(=O)(=O)c1ccccc1Br was read as CCHF vOTU inh-1 -2.
CN(C(=S)Nc1ccc(Oc2ccccc2)cc1)c1ccc(O)cc1 was read as Mtb bLac sens -2, CCHF vOTU inh-1 30*, FBA Mtb inh 2, RecA intein inh 14, GDH-TPI counter 3 and CCHF vOTU inh-2 -24.
For COC(=O)[C@]12C[C@H](CC(=O)NCc3ccc(OC)c(OC)c3)C(=O)N(CCC3=CCCCC3)C1=C[C@H](COCc1ccccc1)O[C@@H]2C the results were CCHF vOTU inh-1 6.
